Reference: the supplement of paper PMC6992640
± gives the standard deviation of the averaged measurements.

What was measured:
Experiment in all cases: cell viability (% of vehicle); higher = less cytotoxic
HCI01 [1] = cells of a triple-negative basal-like breast cancer xenograft; details: 1 µM; 72 h
UCD52 [2] = cells of a triple-negative basal-like breast cancer xenograft; details: 1 µM; 72 h
WHIM2 [3] = cells of a triple-negative basal-like breast cancer xenograft; details: 1 µM; 72 h
WHIM30 [4] = cells of a triple-negative basal-like breast cancer xenograft; details: 1 µM; 72 h
HCI01 [5] = details: 10 µM; 72 h
HCI03 = cells of an ER-positive luminal breast cancer xenograft; details: 10 µM; 72 h
HCI09 = cells of a triple-negative luminal androgen receptor type breast cancer xenograft; details: 10 µM; 72 h
HCI11 = cells of an ER-positive luminal breast cancer xenograft; details: 10 µM; 72 h
HCI13 = cells of an ER-positive luminal breast cancer xenograft; details: 10 µM; 72 h
HCI16 = cells of a triple-negative basal-like breast cancer xenograft; details: 10 µM; 72 h
UCD52 [6] = details: 10 µM; 72 h
WHIM2 [7] = details: 10 µM; 72 h
WHIM30 [8] = details: 10 µM; 72 h

SMILES	cell viability (HCI01 [1])	cell viability (UCD52 [2])	cell viability (WHIM2 [3])	cell viability (WHIM30 [4])	cell viability (HCI01 [5])	cell viability (HCI03)	cell viability (HCI09)	cell viability (HCI11)	cell viability (HCI13)	cell viability (HCI16)	cell viability (UCD52 [6])	cell viability (WHIM2 [7])	cell viability (WHIM30 [8])
CCc1oc2ccccc2c1C(=O)c1cc(Br)c(O)c(Br)c1 [Benzbromarone]	88.4	92.9	102	88.3	65.9 ± 49	103	33.8 ± 25	98	128 ± 29	97	76 ± 7.4	40.1 ± 12	95.1 ± 20
CC(C)C(=O)OCC(=O)[C@@]12O[C@H](C3CCCCC3)O[C@@H]1C[C@H]1[C@@H]3CCC4=CC(=O)C=C[C@]4(C)[C@H]3[C@@H](O)C[C@@]12C [Ciclesonide]	115	127	81.6	145	67.6 ± 23	76.3	50.6 ± 24	90.1	48.9 ± 2.2	122	46.7 ± 24	36 ± 1.9	100 ± 16
COc1cc2nccc(Oc3ccc(NC(=O)Nc4cc(C)on4)c(Cl)c3)c2cc1OC [Tivozanib (AV-951)]	91	61.4	94.3	85.1	85.4 ± 37	80	67 ± 50	75.1	60.9 ± 7.7	69.7	81.1 ± 22	61.7 ± 18	57.6 ± 2.1
COc1cc2nccc(Oc3ccc(NC(=O)NC4CC4)c(Cl)c3)c2cc1C(N)=O [Lenvatinib (E7080)]	89.1	56.2	83	94.1	94.2 ± 28	70.5	79.8 ± 7.3	48.6	44.8 ± 3.3	61.4	57.8 ± 6.3	64 ± 21	48.1 ± 2
COCCOC(=O)C1=C(C)NC(C)=C(C(=O)OCC=Cc2ccccc2)C1c1cccc([N+](=O)[O-])c1 (centres undefined) [Cilnidipine]	111	95.4	97.7	103	93.8 ± 25	90.1	81.4 ± 20	81.7	66.6 ± 38	54.9	84 ± 6.8	41.1 ± 16	68.7 ± 1.3
CC(C)c1nc(CN(C)C(=O)NC(C(=O)NC(Cc2ccccc2)CC(O)C(Cc2ccccc2)NC(=O)OCc2cncs2)C(C)C)cs1 (centres undefined) [Ritonavir]	88.2	82.1	88.4	91.1	72 ± 3.7	98	48.2 ± 0.57	83.6	57.8 ± 3.3	96.1	41.5 ± 0.54	62.6 ± 2.7	82 ± 16
CCCCCCCCc1ccc(CCC(N)(CO)CO)cc1.Cl [Fingolimod (FTY720)]	97.7	87.9	92.2	84.3	28.9 ± 5.8	53.9	18.8 ± 3.1	33.8	52.3 ± 9.9	49.1	25.6 ± 1.3	77.9 ± 3.2	82.5 ± 15
COc1cc2c(Oc3ccc4[nH]c(C)cc4c3F)ncnc2cc1OCCCN1CCCC1 [Cediranib (AZD217)]	81.9	29.2	25.6	47.5	69.3 ± 10	54	43.8 ± 19	61.5	57.7 ± 16	70.1	50.84 ± 0.26	38.2 ± 7.5	68.3 ± 4.1
CCCCc1oc2ccc(NS(C)(=O)=O)cc2c1C(=O)c1ccc(OCCCN(CCCC)CCCC)cc1.Cl [Dronedarone HCl]	110	86.5	106	76.2	29.3 ± 12	48	24.4 ± 12	66.1	34.9 ± 1.1	46.6	30.9 ± 5.9	40.9 ± 14	33.3 ± 5.1
Cl.OC(CNCC(O)C1CCc2cc(F)ccc2O1)C1CCc2cc(F)ccc2O1 (centres undefined) [Nebivolol]	91.1	92.3	91.5	103	75.3 ± 2.5	87.2	86.8 ± 8.1	87.2	94.2 ± 18	64.9	38.43 ± 0.34	40.5 ± 9.2	81 ± 2.3
Cn1cnc2c(F)c(Nc3ccc(Br)cc3F)c(C(=O)NOCCO)cc21	71.6	59.9	80.7	69.9	84.1 ± 12	90.7	65.6 ± 13	76.4	70.9 ± 7.1	79.6	59.8 ± 8.5	55.2 ± 20	106 ± 14
Clc1ccc(CSC(Cn2ccnc2)c2ccc(Cl)cc2Cl)cc1.O=[N+]([O-])O (centres undefined) [Sulconazole Nitrate]	95.2	96.5	108	92.9	28.4 ± 6.5	77.3	24.5 ± 2.6	78.3	40.1 ± 3	74.1	35.2 ± 2.8	34.9 ± 8.5	119 ± 0.69
CC1=C(C(=O)OC(C)C)C(c2cccc([N+](=O)[O-])c2)C(C(=O)OC2CN(C(c3ccccc3)c3ccccc3)C2)=C(N)N1 (centres undefined) [Azelnidipine]	93.6	73.5	85.9	88.3	33.6 ± 1.3	59	21.5 ± 0.58	80.4	41.6 ± 5.9	62	93.5 ± 6.1	61.3 ± 19	57.7 ± 26
COC(=O)C12CCC(C)(C)CC1C1C(=O)C=C3C4(C)C=C(C#N)C(=O)C(C)(C)C4CCC3(C)C1(C)CC2 (centres undefined) [Bardoxolone methyl]	145	60.9	59.9	65.3	28.5 ± 3.9	33.9	23.1 ± 1.8	23.2	31.5 ± 3	30.4	24.6 ± 1	34.2 ± 5.5	26.8 ± 1.1
CC(C)COc1ccc(CNC(=O)N(Cc2ccc(F)cc2)C2CCN(C)CC2)cc1 [Pimavanserin]	93.5	83.6	103	88	98.1 ± 1.5	111	56.7 ± 18	81	171 ± 10	87.3	46.4 ± 3.1	43.7 ± 2.7	83.5 ± 3.7
O=C(NC1CCN(CCCCC2(C(=O)NCC(F)(F)F)c3ccccc3-c3ccccc32)CC1)c1ccccc1-c1ccc(C(F)(F)F)cc1 [Lomitapide]	92.2	56.3	62.7	63.8	34.8 ± 7.4	49.3	26.5 ± 2.4	43.7	33.8 ± 3.2	47.3	33 ± 3	41 ± 4.1	109 ± 5.5
CC(CCC(=O)O)C1CCC2C3CCC4CC(O)CCC4(C)C3CCC12C (centres undefined) [Lithocholic Acid]	89.2	96.6	92.9	91.5	65.5 ± 50	132	95.1 ± 24	103	84.8 ± 7	91.3	86.8 ± 6.5	37.8 ± 10	90.1 ± 6.3
CN(C)CCOc1ccc(C(=C(CCCl)c2ccccc2)c2ccccc2)cc1.O=C(O)CC(O)(CC(=O)O)C(=O)O [Toremifene Citrate]	127	98.4	119	102	37.2 ± 1.9	63.8	34.3 ± 1.8	86.8	46.4 ± 2.6	73.2	38.3 ± 2.4	43.3 ± 4.1	54.4 ± 4.8
Br.Cc1ccc(Sc2ccccc2N2CCNCC2)c(C)c1	113	71.2	102	80.6	28 ± 3	44.4	17.5 ± 4	76.7	39.1 ± 6.4	35.3	23.6 ± 4.2	33.9 ± 14	26.9 ± 4.6
C=C1C(=CC=C2CCCC3(C)C2CCC3C(C)C=CC(C)C(C)C)CC(O)CC1O (centres undefined) [Doxercalciferol]	75.3	63.6	61.8	93.1	39.4 ± 14	137	26.4 ± 8.6	75.3	52.8 ± 3	106	54.8 ± 6.5	50.8 ± 12	180 ± 17
O=C(C=Cn1cnc(-c2cc(C(F)(F)F)cc(C(F)(F)F)c2)n1)NNc1cnccn1	67.4	59.5	66.1	41.8	41.9 ± 24	41	31.5 ± 14	92.7	35.4 ± 2.5	73.2	80.1 ± 1.8	70.94 ± 0.096	46.7 ± 0.48
CCCCCCCCCCCC1=C(O)C(=O)C=C(O)C1=O [Embelin]	92.8	86.8	93.5	85.6	75.6 ± 18	97.1	22.8 ± 1.3	54.1	86.3 ± 2.1	92.7	72.3 ± 5.4	77.1 ± 2.9	70.1 ± 13
CCCCc1oc2ccc(NS(C)(=O)=O)cc2c1C(=O)c1ccc(OCCCN(CCCC)CCCC)cc1 [Dronedarone]	98.7	81.4	91.8	79.8	32.4 ± 2	40.7	22.2 ± 1.3	90.5	35.6 ± 0.56	32.7	29.7 ± 2.9	41.3 ± 5.4	38.6 ± 2.7
C=C1C(=CC=C2CCCC3(C)C2CCC3C(C)CCCC(C)(C)O)CC(O)CC1O (centres undefined) [Calcitriol]	70.8	50.1	46.8	92.9	27.6 ± 12	119	27 ± 5.2	73.4	66.4 ± 6.8	107	55.7 ± 0.62	39.3 ± 9.2	137 ± 14
[O-]n1ccccc1=S.[O-]n1ccccc1=S.[Zn+2] [Zinc Pyrithione]	52	67.2	70.2	65.3	16 ± 11	45.1	29.6 ± 26	24.8	144 ± 130	43.1	25.6 ± 1.7	33 ± 8.9	45.5 ± 4.8
COc1cc(Nc2c(C#N)cnc3cc(OCCCN4CCN(C)CC4)c(OC)cc23)c(Cl)cc1Cl [Bosutinib (SKI-606)]	61.1	30.4	55.4	68.4	48.4 ± 2.7	48	53.7 ± 33	101	71.4 ± 48	55.8	37.1 ± 4.8	36.7 ± 13	52.1 ± 9.3
CC(C)CC(NC(=O)C(NC(=O)c1cccc(-c2ccccc2)n1)C(C)O)B(O)O (centres undefined)	55.2	25	132	22.5	76.8 ± 10	93.4	15.8 ± 2	171	40.5 ± 10	82.8	66 ± 0.77	42.8 ± 3.3	93.3 ± 3.5
CO[C@H]1/C=C/O[C@@]2(C)Oc3c(C)c(O)c4c(O)c(c(/C=N/N5CCN(C6CCCC6)CC5)c(O)c4c3C2=O)NC(=O)/C(C)=C\C=C\[C@H](C)[C@H](O)[C@@H](C)[C@@H](O)[C@@H](C)[C@H](OC(C)=O)[C@@H]1C [Rifapentine]	93.7	88.8	104	95.8	47.7 ± 28	120	26.9 ± 5.9	104	133 ± 18	122	77.4 ± 4.6	53.9 ± 24	117.8 ± 0.39
